Data from the supplement of paper PMC11417369.
In all, about 25,000 sequences were measured (“ln(normalized median fluorescence intensity)”: median about 7.1, highest 2% from about 10 on). What follows is part of a selection rich in the highest values, with near analogues and random picks from the rest.

Tested on: PfSIP2 AP2 domain 1 (GST-tagged)
Assay: gcPBM binding intensity (ln(normalized median fluorescence intensity)); higher = stronger DNA binding
Method in brief: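 An Agilent 4 × 180k array of primer-extended double-stranded 36-bp intergenic genomic probes, with negative controls, was incubated for 1 h with GST-tagged P. falciparum DNA-binding domains expressed in E. coli. Alexa488 anti-GST antibody detected bound protein, scanned at 488 nm. Binding intensity is the highest Masliner-normalised natural-log median intensity across replicate spots of either probe orientation.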

Sequence	gcPBM binding intensity (ln)
ATTTTGTTATGAAACACACACATATAAATATAAATA [CACACA_site7679]	7.26
TGATATTATATTGTGATGCACTTTAAAAATATAAAG [GTGCAC_site9509]	10.3
ATATGTAAAATATGGTGTACAATCAAATAAAAAAAA [XGTACX_site6270]	7.16
TATTGAATAAAATGCACACGCATGCGTTATTTATTA [CACACA_site3479]	6.9
TTATAATTTTAATGTGCACACAATTAAAATATTATA [CACACA_site5172]	9.21
TTCATATTATAGTGCACACAAAAATATATATATGGT [CACACA_site2855]	10.7
AAAAAAACATAACAAAATGAAACAAAACAAAAAGAA [GTGCAC_negctrl_site577]	7.28
AAAAAACACGCGCACACACACACACGCGCCCACATA [CACACA_site7106]	7.16
TATGTTTACATATACGTGCACATGAATGTATACATT [GTGCAC_site9894]	9.69
TTTTTTTTCAATGGTTGTACAAAGTAAAACAACAAA [XGTACX_site1582]	7.2
ATATATATATATATATGTACATATATTTGTAATGTC [XGTACX_site8074]	9.37
AAAATATAATATATTGCACACAAAAAGTGAATTATT [CACACA_site8489]	6.95
TCTTTCCTTATTAAAACACACAAATACATTATTTAA [CACACA_site2147]	7.13
AAAAAAAAAAACAATACATGCATAATATTAATAAAA [TGCATGCA_site913]	6.96
CTATAAATATTTTATTGTACACACTTTTTATGAATG [XGTACX_site6711]	7.22
TATAGATAAGAATATGCACACATTTTATTTTTTTTT [CACACA_site1982]	7.16
TGGAGGTCAGTTCACAGTACCCAGAAAACTCTACGA [XGTACX_site2561]	6.58
TGAACATATTAAAATTGTACATATGCACAATATGTA [XGTACX_site6801]	7.44
AATTCATTTTACCCATGTACACAATTATATTTTATA [XGTACX_site4127]	7.23
TTCATTGTGTTAACGGTGCATATATTTTTTCACCGT [GTGCAC_site9464]	10.3
AAAAATATAAACTGCACACACACAAAAAAAGAAAAA [CACACA_site648]	7.25
TATTATATATATGCACGTACAAAAATAATAAAGGTA [XGTACX_site3506]	7.71
AAAATACATGGACACACACACACACCGATATATATA [CACACA_site5885]	7.4
TATATAACATATGGGACACACATGCAACTGTTATAT [CACACA_site3792]	7.19
CGTTATATAATAAAGGTGCATAGATATATCATTATA [GTGCAC_site9774]	10.5
TTTTTCTTTTTTTTTTTAATAATATATAACAAATTT [CACACA_negctrl_site1724]	6.81
